# Measured values from PubChem BioAssay (NCI).
# Compounds without any hit were thinned out: in the full panel of roughly 79,000, 15% have a hit. A number with no mark means an inactive call. Activity calls are given as the source filed them. Cut-off read from the data, not from the text of the source: active = growth inhibition above about 70%; inactive = the rest.
# Legend:
# [1] = NCI Yeast Anticancer Drug Screen. Data for the rad52 strain (AID 147);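 note: 0% = growth of vehicle-treated control cultures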; settings: S. cerevisiae rad52 mutant growth inhibition, stronger effect = higher value
# Summary of the method: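 Measured: yeast growth inhibition. System: strain with a defined DNA damage repair alteration. Reference: vehicle-treated control cultures.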
# [2] = NCI Yeast Anticancer Drug Screen. Data for the wt1 strain (AID 149);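 note: 0% = growth of vehicle-treated wt1 cultures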; settings: S. cerevisiae wt1 strain (SPY 50644) growth inhibition, stronger effect = higher value
# Summary of the method: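 Each compound is tested on wt1 yeast and the loss of growth versus vehicle gives the inhibition value.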
# [3] = NCI Yeast Anticancer Drug Screen. Data for the rad50EPP+ strain (AID 151);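 note: 0% = growth of vehicle-treated control cultures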; settings: S. cerevisiae rad50 mutant strain, stronger effect = higher value
# Summary of the method: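 One strain with a rad50 alteration (rad50EPP+) was compound-treated, its growth then compared to that of vehicle controls.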
# [4] = NCI Yeast Anticancer Drug Screen. Data for the mgt1 strain (AID 153); settings: S. cerevisiae mgt1 mutant growth inhibition, stronger effect = higher value
# Summary of the method: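 After exposure of the mgt1 yeast mutant to compound, growth was measured and reported as inhibition compared with vehicle controls.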
# [5] = NCI Yeast Anticancer Drug Screen. Data for the rad50 strain (AID 155);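 note: 0% = growth of vehicle-only cultures of the same strain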; settings: S. cerevisiae rad50 strain growth inhibition, stronger effect = higher value
# Summary of the method: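 Vehicle-treated cultures provide the reference for the growth inhibition reported for compound-exposed, repair-deficient yeast.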
# [6] = NCI Yeast Anticancer Drug Screen. Data for the mec2-1 strain (AID 157); settings: S. cerevisiae mec2-1 strain, stronger effect = higher value
# Summary of the method: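 Test agents were screened against the mec2-1 yeast strain, with defined DNA repair or cell cycle alteration. Growth was scored as inhibition against vehicle-only controls.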
# [7] = NCI Yeast Anticancer Drug Screen. Data for the rad14 strain (AID 159);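 note: 0% = growth of vehicle-treated control cultures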; settings: S. cerevisiae rad14 strain growth inhibition, stronger effect = higher value
# Summary of the method: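 Inhibition of growth is reported for a repair-deficient yeast mutant following compound treatment, calculated relative to cultures that received vehicle.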
# [8] = NCI Yeast Anticancer Drug Screen. Data for the sgs1 mgt1 strain (AID 161);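 note: 0% = growth of cultures given vehicle only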; settings: S. cerevisiae sgs1 mgt1 strain, stronger effect = higher value
# Summary of the method: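 Mutant yeast exposed to compound; growth scored against vehicle-only wells.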
# [9] = NCI Yeast Anticancer Drug Screen. Data for the CLN2oe strain (AID 163);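 note: 0% = growth of vehicle-only control cultures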; settings: S. cerevisiae CLN2oe strain, stronger effect = higher value
# Summary of the method: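 Here, growth inhibition in a cell-cycle-altered yeast strain after compound exposure was quantified against vehicle control growth.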
# [10] = NCI Yeast Anticancer Drug Screen. Data for the cln2 rad14 strain (AID 165);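 note: 0% = growth equal to vehicle treated cultures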; settings: S. cerevisiae cln2 rad14 strain, stronger effect = higher value
# Summary of the method: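 Growth of compound-exposed yeast (cln2 rad14 genotype) measured and expressed as inhibition relative to vehicle.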
# [11] = NCI Yeast Anticancer Drug Screen. Data for the bub3 strain (AID 167); settings: S. cerevisiae bub3 mutant strain, stronger effect = higher value
# Summary of the method: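 Mutant yeast screening strain plus compound; vehicle-treated cultures serve as the 0% inhibition reference.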
# [12] = NCI Yeast Anticancer Drug Screen. Data for the wt2 strain (AID 169); settings: S. cerevisiae wt2 strain growth inhibition, stronger effect = higher value
# Summary of the method: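 Genetically defined yeast strains from a DNA-repair/cell-cycle panel were used. Compound-exposed yeast growth was measured, and the inhibition was calculated relative to vehicle treatment.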
# [13] = NCI Yeast Anticancer Drug Screen. Data for the mlh1 strain (AID 171);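 note: 0% = growth of vehicle-treated control cultures of the same strain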; settings: S. cerevisiae mlh1 strain growth inhibition, stronger effect = higher value
# Summary of the method: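 Here the genetically defined yeast mutant is grown with each compound, and the extent to which its growth falls below that of vehicle-exposed cells is reported.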
# [14] = NCI Yeast Anticancer Drug Screen. Data for the sgs1 strain (AID 173);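 note: 0% = growth of vehicle-only control cultures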; settings: S. cerevisiae sgs1 mutant, stronger effect = higher value
# Summary of the method: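 Relative growth inhibition, referenced to vehicle, was determined in a yeast strain with a defined alteration affecting DNA damage repair or cell cycle control after compound exposure.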
# [15] = NCI Yeast Anticancer Drug Screen. Data for the mlh1 rad18 strain (AID 175); settings: S. cerevisiae mlh1 rad18 strain growth inhibition, stronger effect = higher value
# Summary of the method: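 In this whole-cell yeast screen, a strain with altered DNA damage repair is challenged with compound, and its growth is measured against matched vehicle-treated controls.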
# [16] = NCI Yeast Anticancer Drug Screen. Data for the rad18 strain (AID 177); settings: S. cerevisiae rad18 mutant growth inhibition, stronger effect = higher value
# Summary of the method: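 Screen uses a yeast strain with a defined lesion in DNA damage repair; compound effect is read as loss of growth compared to untreated vehicle cultures.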
# [17] = at 5.0 µM (retest, dose inferred, filed as 0.5)
# [18] = at 50.0 µM (retest, dose inferred, filed as 5.0)
smiles,measurement,setting,value
COc1ccc(/C=C2\SC(=S)N(/C=C3\C(=O)N(c4ccccc4)N=C3C)C2=O)cc1OC,growth inhibition,[1]; at 1.2 µM,3%
same,growth inhibition,[1]; at 3.7 µM,8%
same,growth inhibition,[1]; at 11.0 µM,25%
same,growth inhibition,[1]; at 33.0 µM,64%
same,growth inhibition,[1]; at 100.0 µM,77% (active)
same,growth inhibition,[2]; at 1.2 µM,3%
same,growth inhibition,[2]; at 3.7 µM,5%
same,growth inhibition,[2]; at 11.0 µM,11%
same,growth inhibition,[2]; at 33.0 µM,48%
same,growth inhibition,[2]; at 100.0 µM,76% (active)
same,growth inhibition,[3]; at 1.2 µM,-1%
same,growth inhibition,[3]; at 3.7 µM,6%
same,growth inhibition,[3]; at 11.0 µM,24%
same,growth inhibition,[3]; at 33.0 µM,55%
same,growth inhibition,[3]; at 100.0 µM,58%
same,growth inhibition,[4]; at 1.2 µM,1%
same,growth inhibition,[4]; at 3.7 µM,3%
same,growth inhibition,[4]; at 11.0 µM,27%
same,growth inhibition,[4]; at 33.0 µM,79% (active)
same,growth inhibition,[4]; at 100.0 µM,89% (active)
same,growth inhibition,[5]; at 1.2 µM,-5%
same,growth inhibition,[5]; at 3.7 µM,-10%
same,growth inhibition,[5]; [17],5%
same,growth inhibition,[5]; at 11.0 µM,9%
same,growth inhibition,[5]; at 33.0 µM,61%
same,growth inhibition,[5]; [18],51%
same,growth inhibition,[5]; at 50.0 µM,63.4%
same,growth inhibition,[5]; at 100.0 µM,71% (active)
same,growth inhibition,[6]; at 1.2 µM,3%
same,growth inhibition,[6]; at 3.7 µM,4%
same,growth inhibition,[6]; [17],-7%
same,growth inhibition,[6]; at 11.0 µM,18%
same,growth inhibition,[6]; at 33.0 µM,65%
same,growth inhibition,[6]; [18],52%
same,growth inhibition,[6]; at 50.0 µM,73.2% (active)
same,growth inhibition,[6]; at 100.0 µM,80% (active)
same,growth inhibition,[7]; at 1.2 µM,3%
same,growth inhibition,[7]; at 3.7 µM,4%
same,growth inhibition,[7]; at 11.0 µM,26%
same,growth inhibition,[7]; at 33.0 µM,66%
same,growth inhibition,[7]; at 100.0 µM,74% (active)
same,growth inhibition,[8]; [17],-4%
same,growth inhibition,[8]; [18],83% (active)
same,growth inhibition,[8]; at 50.0 µM,79.2% (active)
same,growth inhibition,[9]; at 1.2 µM,-18%
same,growth inhibition,[9]; at 3.7 µM,-9%
same,growth inhibition,[9]; at 11.0 µM,3%
same,growth inhibition,[9]; at 33.0 µM,58%
same,growth inhibition,[9]; at 100.0 µM,71% (active)
same,growth inhibition,[10]; [17],-5%
same,growth inhibition,[10]; [18],61%
same,growth inhibition,[10]; at 50.0 µM,50.8%
same,growth inhibition,[11]; at 1.2 µM,-2%
same,growth inhibition,[11]; at 3.7 µM,0%
same,growth inhibition,[11]; [17],5%
same,growth inhibition,[11]; at 11.0 µM,11%
same,growth inhibition,[11]; at 33.0 µM,42%
same,growth inhibition,[11]; [18],17%
same,growth inhibition,[11]; at 50.0 µM,67.6%
same,growth inhibition,[11]; at 100.0 µM,65%
same,growth inhibition,[12]; at 1.2 µM,-2%
same,growth inhibition,[12]; at 3.7 µM,2%
same,growth inhibition,[12]; at 11.0 µM,26%
same,growth inhibition,[12]; at 33.0 µM,82% (active)
same,growth inhibition,[12]; at 100.0 µM,89% (active)
same,growth inhibition,[13]; at 1.2 µM,0%
same,growth inhibition,[13]; at 3.7 µM,3%
same,growth inhibition,[13]; at 11.0 µM,25%
same,growth inhibition,[13]; at 33.0 µM,81% (active)
same,growth inhibition,[13]; at 100.0 µM,88% (active)
same,growth inhibition,[14]; at 1.2 µM,4%
same,growth inhibition,[14]; at 3.7 µM,15%
same,growth inhibition,[14]; at 11.0 µM,42%
same,growth inhibition,[14]; at 33.0 µM,86% (active)
same,growth inhibition,[14]; at 100.0 µM,90% (active)
same,growth inhibition,[15]; [17],7%
same,growth inhibition,[15]; [18],67%
same,growth inhibition,[15]; at 50.0 µM,76.2% (active)
same,growth inhibition,[16]; at 1.2 µM,5%
same,growth inhibition,[16]; at 3.7 µM,17%
same,growth inhibition,[16]; at 11.0 µM,37%
same,growth inhibition,[16]; at 33.0 µM,68%
same,growth inhibition,[16]; at 100.0 µM,74% (active)
OB(O)c1ccccc1C#Cc1ccccc1,growth inhibition,[1]; at 1.2 µM,3%
same,growth inhibition,[1]; at 3.7 µM,4%
same,growth inhibition,[1]; at 11.0 µM,8%
same,growth inhibition,[1]; at 33.0 µM,21%
same,growth inhibition,[1]; at 100.0 µM,27%
same,growth inhibition,[2]; at 1.2 µM,-2%
same,growth inhibition,[2]; at 3.7 µM,-2%
same,growth inhibition,[2]; at 11.0 µM,2%
same,growth inhibition,[2]; at 33.0 µM,8%
same,growth inhibition,[2]; at 100.0 µM,15%
same,growth inhibition,[3]; at 1.2 µM,-1%
same,growth inhibition,[3]; at 3.7 µM,3%
same,growth inhibition,[3]; at 11.0 µM,12%
same,growth inhibition,[3]; at 33.0 µM,33%
same,growth inhibition,[3]; at 100.0 µM,34%
same,growth inhibition,[4]; at 1.2 µM,1%
same,growth inhibition,[4]; at 3.7 µM,3%
same,growth inhibition,[4]; at 11.0 µM,8%
same,growth inhibition,[4]; at 33.0 µM,14%
same,growth inhibition,[4]; at 100.0 µM,18%
same,growth inhibition,[5]; at 1.2 µM,5%
same,growth inhibition,[5]; at 3.7 µM,13%
same,growth inhibition,[5]; [17],-14%
same,growth inhibition,[5]; at 11.0 µM,20%
same,growth inhibition,[5]; at 33.0 µM,29%
same,growth inhibition,[5]; [18],21%
same,growth inhibition,[5]; at 50.0 µM,96.3% (active)
same,growth inhibition,[5]; at 100.0 µM,43%
same,growth inhibition,[6]; at 1.2 µM,-1%
same,growth inhibition,[6]; at 3.7 µM,6%
same,growth inhibition,[6]; [17],-5%
same,growth inhibition,[6]; at 11.0 µM,12%
same,growth inhibition,[6]; at 33.0 µM,21%
same,growth inhibition,[6]; [18],1%
same,growth inhibition,[6]; at 50.0 µM,64.5%
same,growth inhibition,[6]; at 100.0 µM,28%
same,growth inhibition,[7]; at 1.2 µM,2%
same,growth inhibition,[7]; at 3.7 µM,2%
same,growth inhibition,[7]; at 11.0 µM,12%
same,growth inhibition,[7]; at 33.0 µM,27%
same,growth inhibition,[7]; at 100.0 µM,37%
same,growth inhibition,[8]; [17],-16%
same,growth inhibition,[8]; [18],22%
same,growth inhibition,[8]; at 50.0 µM,76.8% (active)
same,growth inhibition,[9]; at 1.2 µM,7%
same,growth inhibition,[9]; at 3.7 µM,9%
same,growth inhibition,[9]; at 11.0 µM,23%
same,growth inhibition,[9]; at 33.0 µM,43%
same,growth inhibition,[9]; at 100.0 µM,40%
same,growth inhibition,[10]; [17],-12%
same,growth inhibition,[10]; [18],13%
same,growth inhibition,[10]; at 50.0 µM,55.8%
same,growth inhibition,[11]; at 1.2 µM,8%
same,growth inhibition,[11]; at 3.7 µM,2%
same,growth inhibition,[11]; [17],-20%
same,growth inhibition,[11]; at 11.0 µM,21%
same,growth inhibition,[11]; at 33.0 µM,34%
same,growth inhibition,[11]; [18],43%
same,growth inhibition,[11]; at 50.0 µM,76.8% (active)
same,growth inhibition,[11]; at 100.0 µM,46%
same,growth inhibition,[12]; at 1.2 µM,-2%
same,growth inhibition,[12]; at 3.7 µM,-1%
same,growth inhibition,[12]; at 11.0 µM,7%
same,growth inhibition,[12]; at 33.0 µM,23%
same,growth inhibition,[12]; at 100.0 µM,24%
same,growth inhibition,[13]; at 1.2 µM,-2%
same,growth inhibition,[13]; at 3.7 µM,6%
same,growth inhibition,[13]; at 11.0 µM,4%
same,growth inhibition,[13]; at 33.0 µM,14%
same,growth inhibition,[13]; at 100.0 µM,14%
same,growth inhibition,[14]; at 1.2 µM,-1%
same,growth inhibition,[14]; at 3.7 µM,-1%
same,growth inhibition,[14]; at 11.0 µM,8%
same,growth inhibition,[14]; at 33.0 µM,19%
same,growth inhibition,[14]; at 100.0 µM,31%
same,growth inhibition,[15]; [17],13%
same,growth inhibition,[15]; [18],68%
same,growth inhibition,[15]; at 50.0 µM,75.8% (active)
same,growth inhibition,[16]; at 1.2 µM,1%
same,growth inhibition,[16]; at 3.7 µM,2%
same,growth inhibition,[16]; at 11.0 µM,13%
same,growth inhibition,[16]; at 33.0 µM,41%
same,growth inhibition,[16]; at 100.0 µM,54%
